Measurements: ChEMBL document CHEMBL1157539, “Thousands of chemical starting points for antimalarial lead identification” (Nature, 2010)

Key:
Type in all cases: functional
Plasmodium falciparum [1] = test: GSK_TCMDC: Inhibition of Plasmodium falciparum 3D7 in whole red blood cells, using parasite LDH activity as an index of growth. Test compounds present at 2uM
Plasmodium falciparum [2] = test: GSK_TCMDC: Inhibition of Plasmodium falciparum Dd2 in whole red blood cells, using parasite LDH activity as an index of growth. Test compounds present at 2uM
HepG2 = test: GSK_TCMDC: Percent inhibition of human HepG2 cell line. Test compounds present at 10uM.

Row | SMILES | Inhibition (Plasmodium falciparum [1]) [%] | Inhibition (Plasmodium falciparum [2]) [%] | Inhibition (HepG2) [%]
1 | Cl.N#Cc1ccc2c(c1)CCN(CCC1CCC(NC(=O)/C=C/c3ccc(Cl)c(Cl)c3)CC1)CC2 (stereo not given) | 100 | 51 | 31
2 | COc1ccc(S(=O)(=O)NC2CCN(CCNC(=O)Nc3cc(C)nc4ccccc34)C2)cc1 (stereo not given) | 88 | 41 | 0
3 | CCCCC(=O)Nc1nc2ccc([N+](=O)[O-])cc2s1 | 91 | 69 | 9
4 | CN1CCN(CCCN(Cc2csc(-c3ccc(CNCc4ccccc4)cc3)n2)S(=O)(=O)c2ccccc2)CC1.O=C(O)C(F)(F)F | 99 | 78 | 17
5 | c1ccc(-c2cccc(-c3ccccn3)n2)nc1 [TERPYRIDINE] | 98 | 99 | 45
6 | COc1ccc(Nc2nc(N/N=C/c3ccc(-c4ccc([N+](=O)[O-])cc4)o3)nc(Nc3ccccc3)n2)cc1 | 100 | 17 | 0
7 | FC(F)(F)Oc1ccc(Nc2cc(-c3ccncc3)nc(-c3cccnc3)n2)cc1 | 94 | 52 | 24
8 | O=C(/C=C/c1ccc(Cl)cc1)NCCCCCN1CCC(C(=O)Nc2ccc(Cl)cc2)CC1 | 99 | 0 | 27
9 | Cc1ccnc(NC(c2cccc(Cl)c2Cl)c2ccc3cccnc3c2O)c1 (stereo not given) | 86 | 38 | 46
10 | COc1ccc(Nc2nc(NC3CCN(Cc4ccccc4)CC3)cc(-c3ccncc3)n2)cc1 | 88 | 40 | 26
11 | O=C(Nc1ccc(Cn2ncc(N3CCCNCC3)c(Cl)c2=O)cc1)Nc1ccc(OCc2ccccc2)cc1.O=C(O)C(F)(F)F | 90 | 32 | 15
12 | Cc1sc2nc(CSc3ccccc3)nc(N3CCN(CC(=O)N4CCCC4)CC3)c2c1C | 91 | 69 | 19
13 | CC(=O)Nc1ncc(C(=O)Nc2cccc(-c3cccc(-c4nc5cccc(C)c5[nH]4)c3)c2)s1 | 94 | 64 | 15
14 | CCN(CC)CCNc1ccnc2[nH]c3ccc(C)cc3c12 | 100 | 81 | 9
15 | CCC(C)OC(=O)C1=C(C)NC2=C(C(=O)CC(c3ccc(OC)c(OC)c3)C2)C1c1cccc(O)c1 (stereo not given) | 100 | 98 | 0
16 | CC(=O)Oc1ccc(C(=O)Oc2ccccc2C#CC#N)cc1OC(C)=O | 93 | 61 | 23
17 | COc1ccc(CN(C)CCCc2ccc(NC(=O)c3cc4ccccc4[nH]3)cc2)cc1OC.O=C(O)/C=C/C(=O)O | 97 | 31 | 39
18 | Cc1nn(C)c(C)c1CN(Cc1nc(-c2cccc(Oc3ccccc3)c2)oc1C)C1CC1 | 100 | 98 | 7
19 | N#Cc1ccc(N[C@@H](CC2CCCCC2)C(=O)NCc2cc(F)c(F)cc2F)c2ccccc12.O=C(O)C(F)(F)F | 94 | 39 | 12
20 | CN(C)CCNC(=O)N1CCCN(c2ncnc3cc(-c4ccc(Cl)cc4)sc23)CC1.O=C(O)C(F)(F)F | 98 | 21 | 41

Row | SMILES | Inhibition (Plasmodium falciparum [1]) [%] | Inhibition (Plasmodium falciparum [2]) [%] | Inhibition (HepG2) [%]
21 | Cc1cc(NCCC(=O)Nc2ccccc2)nc(NCCc2cccs2)n1.O=C(O)C(F)(F)F | 99 | 20 | 26
22 | O=S(=O)(c1c(Cl)cccc1Cl)N1CCCCC(c2ccc(C(F)(F)F)cc2)=N1 | 99 | 98 | 11
23 | Nc1ccc2[nH]cc(C3CCN(CCC4CCN(C(=O)/C=C/c5ccc(Cl)c(Cl)c5)CC4)CC3)c2n1 | 100 | 78 | 27
24 | CC(C)CC(NC(=O)c1ccc(F)cc1)C(=O)N[C@H](/C=N/N1CCNC1=O)CC(C)C (stereo not given in full) | 89 | 84 | 0
25 | CC(=O)Nc1ccc(NC(=O)c2cc(-c3cc(Cl)ccc3O)n[nH]2)cc1 | 100 | 100 | 1
26 | O=C(Nc1cccc(CN2CCCN(Cc3ccc(O)cc3)CC2)c1)c1ccc2ccccc2n1.O=C(O)C(F)(F)F | 90 | 22 | 13
27 | Cc1cc(NC(=O)c2coc3cc(F)c(N4CC(C)N(C)C(C)C4)cc23)ccc1-n1ccnc1.Cl (stereo not given) | 96 | 42 | 0
28 | c1cncc(-c2cc(N3CCc4ccccc4C3)nc(-c3ccncc3)n2)c1 | 100 | 100 | 56
29 | CC(=O)Nc1ccc(OCCN(Cc2ccccc2OC(F)(F)F)c2ccc(C(F)(F)F)c(C#N)c2)c(Cl)c1 | 96 | 96 | 8
30 | COc1ccc(CCn2c(=N)c(C(=O)NCc3ccc(C)cc3)cc3c(=O)n4ccccc4nc32)cc1 | 97 | 16 | 13
31 | Cc1cccc2nc(-c3cccc(-c4ccc(C(=O)NCc5ccccc5S(C)(=O)=O)cc4)c3)[nH]c12 | 100 | 27 | 17
32 | CCCCCCNc1cc(C)nc(NC(=N)Nc2cccc(C(F)(F)F)c2)n1 | 100 | 100 | 44
33 | C[C@H](Cc1ccc(OCCCCOc2ccc(C[C@@H](C)NC[C@H](O)c3cccc(Cl)c3)cc2)cc1)NC[C@H](O)c1cccc(Cl)c1 | 100 | 92 | 68
34 | O=C1c2ccccc2C(=O)N1c1ccc(S(=O)(=O)N2CCOCC2)cc1 | 94 | 0 | 0
35 | COc1ccc(CSC2CCCCC23NC(=S)NC3=S)cc1 (stereo not given) | 97 | 0 | 0
36 | COc1cc(-c2cnc(N)c(-c3nc4ccccc4[nH]3)c2)cc(OC)c1OC.Cl | 100 | 57 | 59
37 | CCCCCCN1CCCN(Cc2ccc(C(=O)Nc3ccc(C(C)(C)C)cc3)cc2)CC1.O=C(O)C(F)(F)F | 100 | 32 | 53
38 | COCCNCc1cccc(-c2cc3nccc(Nc4ccc(Oc5ccccc5)cc4)c3cc2Cl)c1 | 99 | 99 | 0
39 | Cc1ccccc1C1CCN(C2CCC(NC(=O)/C=C/c3cccc(Cl)c3)CC2)CC1 (stereo not given) | 98 | 34 | 70
40 | CCCC(C)NC(=O)[C@H]1CNCCN1C(=O)CCCc1ccccc1.O=C(O)C(F)(F)F (stereo not given in full) | 96 | 98 | 47

Row | SMILES | Inhibition (Plasmodium falciparum [1]) [%] | Inhibition (Plasmodium falciparum [2]) [%] | Inhibition (HepG2) [%]
41 | COc1ccc2[nH]c(C(=O)Nc3ccc4[nH]c(-c5ccccc5)nc4c3)cc2c1.O=C(O)C(F)(F)F | 96 | 23 | 51
42 | COc1cccc(CC(=O)NC2CCN(c3ccnc4cc(Cl)ccc34)C2)c1.O=C(O)C(F)(F)F (stereo not given) | 100 | 85 | 9
43 | O=C(Nc1cccc(-c2nn3ncccc3c2-c2ccnc(Nc3ccc(N4CCOCC4)cc3)n2)c1)c1c(F)cccc1F | 100 | 75 | 75
44 | O=C(Nc1nc2cc(S(=O)(=O)NCc3ccc(Cl)c(Cl)c3)ccc2n1CCCn1ccnc1)c1ccc(Cl)cc1.O=C(O)C(F)(F)F | 100 | 44 | 0
45 | Cc1ccc(C(NC(=O)C2CCCCC2)c2ccc3cccnc3c2O)cc1 (stereo not given) | 91 | 59 | 69
46 | CCN(CC)CCNC(=O)c1ccc(Nc2ncc([N+](=O)[O-])c(Nc3ccccc3OC)n2)cc1.Cl | 97 | 58 | 59
47 | CC(CN1CCN(C)CC1)C(=O)Nc1ccc(-c2cccc(-c3nc4cc(C(F)(F)F)ccc4[nH]3)c2)cc1 (stereo not given) | 99 | 96 | 16
48 | NS(=O)(=O)c1cccc(N/C=C2\C(=O)Nc3ccc(S(=O)(=O)Cc4c(Cl)cccc4Cl)cc32)c1 | 92 | 99 | 1
49 | COc1cc(OC)cc(C(=O)Nc2ccc(Nc3nc(C)cc(N(C)C)n3)cc2)c1 | 100 | 90 | 11
50 | COc1ccc(Cn2c(N3CCN(S(=O)(=O)c4ccc(OC)cc4)CC3)nc3c2c(=O)n(CC2CC2)c(=O)n3CC2CC2)cc1 | 92 | 39 | 0
51 | O=C1O[C@H](c2ccccc2)[C@H](c2ccccc2)N(C(=O)OCc2ccccc2)[C@H]1Cc1ccccc1C1CCCC1 | 97 | 0 | 56
52 | Br.N=C1N=C(N)NC2(CCCCC2)N1OCC1CCCCC1 | 96 | 49 | 70
53 | COc1cccc(OC)c1CN1CCC(N(C)CCCCCCCCCN2CCC(OC(=O)Nc3ccccc3-c3ccccc3)CC2)CC1 | 98 | 98 | 100
54 | Oc1cc(Nc2ccnc3cc(-c4cccc(CN5CCOCC5)c4)ccc23)c(F)cc1Cl | 100 | 89 | 12
55 | CN(C)CCN(Cc1ccccc1-c1ccc(CNCCc2ccccc2)cc1)C(=O)NC1CCCCC1.O=C(O)C(F)(F)F | 88 | 89 | 98
56 | COc1ccc(CNC2Cc3ccccc3C2)cc1-c1ccc(S(=O)(=O)NCCc2ccccn2)s1.O=C(O)C(F)(F)F | 92 | 22 | 11
57 | CCOC(=O)c1ccc(COc2ccc(C)nc2)cc1 | 100 | 0 | 14
58 | Cc1cc([N+](=O)[O-])ccc1NC(=O)Nc1cccc(C(F)(F)F)c1 | 100 | 100 | 15
59 | Cc1ccccc1NC(=S)NC1CCN(CCCCCNC(=O)/C=C/c2ccc(Cl)c(Cl)c2)CC1 | 99 | 7 | 14
60 | O=[N+]([O-])c1cccc(Nc2cncc(-c3ccc(CO)cc3)c2)c1 | 85 | 96 | 16
